Measurements reported in ChEMBL document CHEMBL4296182, “CO-ADD screening of NIH NCI Diversity Set V”.
For part of these data: Measured potencies and affinities stand elsewhere.

Key:
Staphylococcus aureus = assay: Antibacterial activity against Staphylococcus aureus MRSA ATCC 43300 (CO-ADD:GP_020); MIC in CAMBH media using NBS plates, by Resazurin F(560/590); format: functional; details: Concentration 20 uM, ASSAY_TEST Inhibition of Bacterial Growth, detection method Resazurin, Fluorescence (ex560/em590), MEDIA CAMHB, plate type 384well, CORNING #3640, time 18 hr
Acinetobacter baumannii = assay: Antibacterial activity against Acinetobacter baumannii ATCC 19606 (CO-ADD:GN_034); MIC in CAMBH media using NBS plates, by Resazurin F(560/590); format: functional; details: Concentration 20 uM, ASSAY_TEST Inhibition of Bacterial Growth, detection method Resazurin, Fluorescence (ex560/em590), MEDIA CAMHB, plate type 384well, CORNING #3640, time 18 hr
Escherichia coli = assay: Antibacterial activity against Escherichia coli ATCC 25922 (CO-ADD:GN_001); MIC in CAMBH media using NBS plates, by Resazurin F(560/590); format: functional; details: Concentration 20 uM, ASSAY_TEST Inhibition of Bacterial Growth, detection method Resazurin, Fluorescence (ex560/em590), MEDIA CAMHB, plate type 384well, CORNING #3640, time 18 hr
Klebsiella pneumoniae = details: Concentration 20 uM; ASSAY_TEST Inhibition of Bacterial Growth; detection method Absorption (OD600); MEDIA CAMHB; plate type 384well; NBS; CORNING #3640; time 18 hr
Candida albicans = details: 20 µM
Cryptococcus neoformans = details: Concentration 20 uM; ASSAY_TEST Inhibition of Fungal Growth; detection method Resazurin; Absorption (OD600-OD570); plate type 384well; NBS; CORNING #3640

Row | Structure (SMILES) | Inhibition (Staphylococcus aureus) | Inhibition (Acinetobacter baumannii) | Inhibition (Escherichia coli) | Inhibition (Klebsiella pneumoniae) | Inhibition (Candida albicans) | Inhibition (Cryptococcus neoformans)
1 | Cc1cn(C2CC(O)C(CO)O2)c(=O)n(Cc2ccccc2)c1=O (stereo unspecified) | 4.94% | 6.87% | 7.7% | 11.99% | 1.89% | -13.31%
2 | O=C1Cc2cccc(O)c(=O)c2C(=O)O1 | 18.22% | 9.21% | 9.09% | 8.59% | 1.02% | -4.33%
3 | CC1OC1c1ccc(-c2ccc(C3OC3C)cc2)cc1 (stereo unspecified) | 3.27% | -0.69% | 9.33% | 23.63% | 7.55% | -6.65%
4 | OCc1ncccc1O | -1.04% | -10.34% | -5.68% | 25.51% | 3.22% | 0.67%
5 | O=C(OCC(O)COC(=O)c1cccnc1)c1cccnc1 | 6.08% | 10.73% | 2.79% | 3.04% | 1.84% | -7.06%
6 | Cc1nc(N)nc(O)c1CCCNc1ccc(CCC2(CCl)OCCO2)cc1 | 17.48% | 2.84% | 11.06% | 8.53% | 1.57% | 3.7%
7 | O=C(O)c1cc(N2C(=O)C=CC2=O)cc(N2C(=O)C=CC2=O)c1 | -1.11% | -6.34% | 5.17% | 6.14% | 5.6% | -4%
8 | O=C(O)c1nn(-c2ccccc2-c2nnc(O)nc2O)c(=O)[nH]c1=O | 28.61% | 10.46% | 9.27% | 22.91% | 1.7% | 4.78%
9 | NC(=O)C1=C(N)c2ccccc2C1c1ccccc1 (stereo unspecified) | -22.4% | 2.22% | -18.86% | 1.18% | 4.94% | 28.25%
10 | CCOC(=O)C(=Cc1ccc(Br)cc1)C(=O)OCC | 4.77% | 8.54% | -5.6% | 28.34% | 19% | -1.07%
11 | N#Cc1c(N)nc(N)nc1Nc1ccc(Br)cc1 | 13.29% | -8.2% | -5.32% | 20.88% | 2.67% | -16.04%
12 | O=C(O)C1=NN(c2cc(Cl)c(S(=O)(=O)O)cc2Cl)C(=O)C1 | 10.8% | 12.97% | 19.15% | 14.41% | 2.3% | -14.45%
13 | Oc1ccc(Nc2ccnc3cc(Cl)ccc23)cc1 | -0.21% | 16.04% | -4.01% | 17.31% | 0.86% | -3.23%
14 | Sc1ncc2cnccn12 | -4.23% | -8.79% | 10.26% | 3.96% | 0.86% | -12.71%
15 | O=C1CSCc2nc3ccccc3n21 | 4.29% | -8.34% | 5.14% | 18.88% | 1.65% | -7.32%
16 | C=C1S/C(=N\c2c(C)cccc2Cl)N(C(=O)c2sc3ccccc3c2Cl)C12CCCCC2 | 4.2% | 0.82% | -2.79% | 4.92% | 5.73% | 0.57%
17 | NC(=O)c1ccccc1OCC(=O)Nc1ccc(Cl)c(Cl)c1 | 5.21% | -16.17% | 19.19% | 9.46% | 4.37% | -18.28%
18 | CCOC(=O)/C=C/c1ccc(C(=O)OCC)[nH]1 | 42.73% | 10.2% | 20.38% | 8.24% | 7.12% | 8.93%
19 | Oc1ccccc1/N=C/c1c(O)ccc2ccccc12 | 7.8% | -11.56% | 8.07% | 1.58% | 52.3% | 25.14%
20 | CCOC(=O)Cn1nc2oc(=O)c(CCN3CCN(c4ccccc4OC)CC3)c(C)c2c1C | 17.7% | -3.04% | 11.66% | 16.06% | 2.37% | -3.33%
21 | N#CC1C(=O)NC(=O)C(C#N)C12CCCC(C(F)(F)F)C2 (stereo unspecified) | 7.59% | 8.61% | -6.62% | 4.19% | 1.89% | -0.69%
22 | O=C1c2cc([N+](=O)[O-])ccc2-c2cc(Br)c(NC(=NO)C(F)(F)F)cc21 | 19.28% | -25.99% | 18.87% | 6.86% | -4.85% | -6.6%
23 | Cc1cc(O)c2cc(C(=O)c3ccccc3)ccc2n1 | 13.49% | 5.7% | 2.87% | 7.32% | 2.58% | -7.43%

Row | Structure (SMILES) | Inhibition (Staphylococcus aureus) | Inhibition (Acinetobacter baumannii) | Inhibition (Escherichia coli) | Inhibition (Klebsiella pneumoniae) | Inhibition (Candida albicans) | Inhibition (Cryptococcus neoformans)
24 | CC(=O)C1C=CC(C)(C(=O)O)C2C=C(C)C(=O)C(C)(O)C12 (stereo unspecified) | 4.72% | 16.27% | 8.25% | 21.21% | 1.75% | -4.78%
25 | C=CCSC(CC)(CC)C(N)=O | 1.95% | -2.06% | -8.58% | 10.13% | 1.53% | 7.21%
26 | CCC1=[N+]([O-])[N+]([O-])=C(c2ccccc2)/C1=N/O | 10.92% | 10.01% | -4.02% | 8.43% | 7.14% | -1.35%
27 | O=C(C=C=Nc1ccccc1)C(=O)N=C=Cc1ccccc1 | 7.34% | 5.35% | 5.03% | 25.39% | 6.53% | 5.95%
28 | Cc1ccncc1C(N)=O | 0.11% | -6.4% | 17.18% | 14.09% | 1.98% | -4.15%
29 | Cn1c(N)c(/N=N/c2ccc(S(N)(=O)=O)cc2)c(=O)n(C)c1=O | 19.52% | 4.45% | 15.26% | 20.82% | 2.91% | -0.3%
30 | CCNc1ccccc1C(=O)O | 19.64% | -10.34% | 13.74% | 16.83% | 5.51% | 2.27%
31 | OCc1nc2nc(Cl)c(Cl)[nH]c-2n1 | -3.73% | 14.74% | -8.33% | 8.57% | 1.75% | -8.15%
32 | CN1N=C(N)c2cn(C3OC(COP(=O)(O)O)C(O)C3O)c3ncnc1c23 (stereo unspecified) | 8.75% | 8.14% | -1.62% | 4.46% | -1.48% | -0.7%
33 | Nc1nc(S)c2ncn(C3CCCC3)c2n1 | 16.34% | -8.37% | 6.43% | 18.77% | -3.88% | -14.08%
34 | CC1=CC(=O)Nc2cncnc2N1 | 4.06% | -8.47% | 8.98% | 13.83% | 0.16% | 0.91%
35 | CC(C)(C)c1ccc(C(=O)Nc2ccc(S(N)(=O)=O)cc2)cc1 | 29.14% | 5.57% | 7.06% | 7.59% | 2.9% | -15.62%
36 | CC1CO/C(=C2\C(=O)OCC2C)C1 (stereo unspecified) | 4.79% | -14.17% | 10.92% | 2.95% | 41.2% | -12.83%
37 | CCOC(=O)Nc1c2ccccc2nc2ccccc12 | 6.28% | -11.12% | 4.72% | 16.5% | 2.36% | -13.98%
38 | Cc1cc(NC(=O)Nc2cccc3ccccc23)no1 | -11.32% | -7.4% | 9.22% | -0.15% | 8.31% | -12.19%
39 | Cc1nn(-c2ccccc2)nc1C(=O)Nc1ccc2[nH]ncc2c1 | 18.91% | 2.54% | 5.87% | 6.45% | -0.76% | -15.47%
40 | CCOC(=O)Nc1cc2c(c(N)n1)N=C(c1ccccc1)CN2 | 13.64% | 2.33% | 8.87% | 5.47% | 5.55% | -8.89%
41 | CCOC(=O)c1nn(-c2ccccc2)cc1O | -14.3% | -10.69% | -0.72% | -1.36% | 0.93% | -2.21%
42 | CC(C)(NC(=O)c1cc(Cl)c2ccccc2c1O)C(=O)O | 9.7% | 5.56% | 13.46% | 19.28% | 5.1% | 0.69%
43 | Clc1ccc(/C=C/c2nc(Cl)c(-c3ccc(Cl)cc3)c(Cl)n2)cc1 | 8.11% | 11.58% | 9.97% | 19.84% | 4.64% | -12.98%
44 | O=C(O)c1cc(Cl)nnc1O | 15.87% | -4.6% | 13.02% | -7.82% | -1.79% | -6.94%
45 | NC(=O)c1ccc(Cl)c2ccccc12 | 11.2% | -9.07% | 13.67% | 7.47% | 6.64% | -4.82%
46 | COC1OC(O)C(NC(=O)C(F)(F)F)CC1O (stereo unspecified) | 15.69% | 9.13% | 5.88% | 16.01% | 3.69% | -8.11%
